Results filed as inconclusive are left out. Activity calls are given as the source filed them. Calls come from the whole dose curve; as a rule, active = well fitted cell-killing curve with a large enough effect in the repeat runs; inconclusive = weak or mixed curves; inactive = flat fitted curve, though single readings scatter.
Experiment: qHTS assay to identify small molecule antagonists of the estrogen receptor beta (ER-beta) signaling pathway - cell viability counter screen (AID 1259382);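 note: HEK293T cells carrying ER-beta-UAS-bla reporter stimulated with estradiol; nearly all actives have a fitted effect of over 55% in size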
Settings: ER-beta-UAS-bla HEK293T viability, CellTiter-Glo luminescence, 16 h; series mostly up to 92.4 µM; activity change, negative = cytotoxicity: at the top concentration
Outline: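 CellTiter-Glo ATP luminescence measured after the LiveBLAzer read in the same wells; ER-beta-UAS-bla HEK293T cells, 16 hr compound treatment with 1nM 17-beta-estradiol agonist at 37C, 5% CO2.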
With C[C@@H](O)C(=O)O the “activity change, negative = cytotoxicity” value was 6.1% (inactive).
With CC1c2ccccc2CN1NC(=O)c1ccc(Cl)c(S(N)(=O)=O)c1 (stereo not drawn) the “activity change, negative = cytotoxicity” value was -0.661% [at 42.5 µM] (inactive).
For O=C1CCC(=O)N1Cl, the “activity change, negative = cytotoxicity” value was 10.9% (inactive).
For C/C(CC(C)C)=N\O, the “activity change, negative = cytotoxicity” value was 7.55% (inactive).
With CCC(C)C(=O)OCCc1ccccc1 (stereo not drawn) the “activity change, negative = cytotoxicity” value was 2.88% (inactive).
For CC(=O)CCC1=C(C)CCCC1(C)C, the “activity change, negative = cytotoxicity” value was -0.995% (inactive).
With CCOc1ccccc1OCC1CNCCO1 (stereo not drawn) the “activity change, negative = cytotoxicity” value was -0.522% [at 42.5 µM] (inactive).
In the case of COC(=O)c1cccc(Cl)c1, the “activity change, negative = cytotoxicity” value is reported as 9.33% (inactive).
With Cc1ccc2c(c1)C(=O)c1ccccc1C2=O the “activity change, negative = cytotoxicity” value was -1.85% (inactive).
For C=C(C)c1cccc(C(C)(C)N=C=O)c1, the “activity change, negative = cytotoxicity” value was -0.518% (inactive).
With Cc1cc(C)c(C(=O)O)c(C)c1 the “activity change, negative = cytotoxicity” value was -1.57% (inactive).
With CCCSSCCC the “activity change, negative = cytotoxicity” value was 1.34% (inactive).
For CC1(C)Cc2cccc(N)c2O1, the “activity change, negative = cytotoxicity” value was -4.64% (inactive).
With C=CCN1C[C@H](C(=O)N(CCCN(C)C)C(=O)NCC)C[C@@H]2c3cccc4[nH]cc(c34)C[C@H]21 the “activity change, negative = cytotoxicity” value was 2.46% [at 42.5 µM] (inactive).
For O=C[O][Al]([O]C=O)[O]C=O, the “activity change, negative = cytotoxicity” value was 9.34% (inactive).
In the case of CC1CC(=O)CC(C)(C)C1 (stereo not drawn), the “activity change, negative = cytotoxicity” value is reported as -0.182% (inactive).
In the case of CC(C)Nc1ccccc1, the “activity change, negative = cytotoxicity” value is reported as -5.18% (inactive).
For CCCCCCCCCCCCCCC(=O)NC(CO)CCCCCCCCCCCCCC (stereo not drawn), the “activity change, negative = cytotoxicity” value was 0.696% (inactive).
With CN(C)CCCCl the “activity change, negative = cytotoxicity” value was 5.65% (inactive).
For C[C@H]1[C@@H](c2ccccc2)NC(=O)N1C, the “activity change, negative = cytotoxicity” value was -10% (inactive).
For CC(=O)OC1CCCCC1C(C)(C)C (stereo not drawn), the “activity change, negative = cytotoxicity” value was 0.117% (inactive).
With O=C(O)[C@H](O)c1ccccc1 the “activity change, negative = cytotoxicity” value was 13% [at 42.5 µM] (inactive).
For COC(=O)CCCCC(=O)O, the “activity change, negative = cytotoxicity” value was 0.881% (inactive).
With C=CCSSCCC the “activity change, negative = cytotoxicity” value was -1.72% (inactive).
For CO/N=C(/C(=O)N[C@@H]1C(=O)N2C(C(=O)[O-])=C(C[n+]3ccn4ncccc43)CS[C@H]12)c1nsc(N)n1, the “activity change, negative = cytotoxicity” value was 0.288% [at 42.5 µM] (inactive).
With CC12CCC(C1)C(C)(C)C2O (stereo not drawn) the “activity change, negative = cytotoxicity” value was -3.38% (inactive).
In the case of C/C=C(\C)C(C)=O, the “activity change, negative = cytotoxicity” value is reported as -1.42% (inactive).
In the case of CN(C)CCN(C)CCO, the “activity change, negative = cytotoxicity” value is reported as 2.67% (inactive).
% is set by controls: 0 for no effect and ±100 for the full control effect.
